Screens: PubChem, National Center for Advancing Translational Sciences (NCATS)
JMJD2A Tudor inh: blocks the human JMJD2A Tudor domain. O75164. AlphaScreen JMJD2A-Tudor / H3K4me3 peptide binding. Potency, µM (titrated, usually from 114 µM), inactives show top-dose activity change, negative = inhibition, hits mostly inhibitors. 390,000 compounds, 4.4% hits. AID 504339; also: % is scaled to controls: 0 for no effect and ±100 for the full control effect; nearly all actives have a fitted effect of over 50% in size
HP1b chromo inh: blocks HP1-beta chromodomain binding to methylated histone tails; Potency, µM (highest dose often 114 µM), without a hit: top-dose activity change, negative = inhibition, actives largely listed as inhibitors; 390,000 compounds, 0.56% hits; P83916; AlphaScreen HP1-beta / biotin-H3K9me3 peptide binding; AID 540317; also: nearly all actives have a fitted effect of over 70% in size
Target sequence (P83916 whole entry, looked up): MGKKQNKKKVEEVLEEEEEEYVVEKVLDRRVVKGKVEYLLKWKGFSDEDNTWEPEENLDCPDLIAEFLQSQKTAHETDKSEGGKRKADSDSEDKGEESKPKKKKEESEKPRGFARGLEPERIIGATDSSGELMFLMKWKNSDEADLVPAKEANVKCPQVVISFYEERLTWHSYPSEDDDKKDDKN
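Compound inhibition of the preformed complex between 50 nM HP1-beta and 50 nM biotinylated H3K9me3 peptide was read by AlphaScreen. Buffer was PBS pH 7.4 with 0.01% Tween-20. Incubations ran 30 min at room temperature, with 10 ug/mL donor/acceptor beads.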
G9a block: blocks human histone lysine methyltransferase G9a. Q96KQ7. G9a H3K9 monomethylation, AlphaScreen, 2 h. Potency, µM (doses to about 102 µM), inactives show at the highest dose activity, negative = inhibition, usual class: inhibitors. 350,000 compounds, 8.8% hits. AID 504332; also: % is scaled to controls: 0 for no effect and ±100 for the full control effect; nearly all actives have a fitted effect of over 75% in size
Target sequence (Q96KQ7 913-1193 limits assumed): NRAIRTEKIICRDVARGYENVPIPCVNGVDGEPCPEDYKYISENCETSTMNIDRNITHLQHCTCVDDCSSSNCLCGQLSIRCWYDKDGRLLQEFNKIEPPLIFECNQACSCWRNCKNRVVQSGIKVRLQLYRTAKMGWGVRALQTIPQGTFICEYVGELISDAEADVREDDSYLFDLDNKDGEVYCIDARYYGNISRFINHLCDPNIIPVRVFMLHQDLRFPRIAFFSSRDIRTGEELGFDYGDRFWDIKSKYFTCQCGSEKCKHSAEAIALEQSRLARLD
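Enzyme 20 nM + cpd, 15 min RT; add b-H3K9 pep 500 nM / SAM 20 uM; 2 h RT; anti-H3K9me1 Ab 0.5 ug/mL + SA donor / anti-rabbit acceptor beads 20 ug/mL each, 10 min; AlphaScreen read.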
BAZ2B inh: BAZ2B (human) inhibition | 360,000 compounds, 4.4% hits | Q9UIF8 | AlphaScreen BAZ2B-H3K14Ac peptide displacement | Potency, µM (top dose mostly 114 µM), for inactives: top-dose activity change, negative = inhibition, actives largely listed as inhibitors; also: % is scaled to controls: 0 for no effect and ±100 for the full control effect; nearly all actives have a fitted effect of over 60% in size
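In this displacement format the biotinylated H3(5-23) peptide acetylated at Lys14 serves as ligand at 50 nM, with BAZ2B at 50 nM in PBS pH 7.4 containing 0.01% Tween-20. Donor and acceptor beads are 10 ug/mL final.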
VDR inhibitor: blocks the human vitamin D receptor; 400,000 compounds, 0.93% hits; VDR-SRC2-3 peptide fluorescence polarization, 2 h; Potency, µM, without a hit: max response, negative = inhibition, most hits filed as inhibitors; P11473; AID 504847; also: % is scaled to controls: 0 for no effect and ±100 for the full control effect
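Compounds are added to VDR with labelled SRC2-3 coactivator peptide and held 2 h at room temperature. Inhibition of the VDR–peptide interaction is then read as a change in fluorescence polarization.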
PLK1 PBD block: inhibitors of human PLK1 polo-box domain binding | P53350 | Plk1 PBD binding of FITC phosphopeptide, fluorescence polarization | Potency, µM, without a hit: max response, negative = inhibition, hits mostly inhibitors | 360,000 compounds, 2.8% hits; also: series mostly up to about 57 µM; % is scaled to controls: 0 for no effect and ±100 for the full control effect; nearly all actives have a fitted effect of over 65% in size
An asterisk follows results filed as active; ? = inconclusive; · = not tested or not shown; [ ] = remark or other dose. The list is not random: actives were taken first. Their share in the collection is about 11%. Calls follow the shape of the dose curve; as a rule, active = well fitted curve in the direction sought with a large enough effect; inconclusive = small, poorly fitted or top-dose-only effect, or another doubt; inactive = no such curve, though single readings can be large; an effect the other way counts as inactive or inconclusive. Potency is read from the fitted curve at half-maximal effect.

SMILES	JMJD2A Tudor inh	HP1b chromo inh	G9a block	BAZ2B inh	VDR inhibitor	PLK1 PBD block
CCOc1ccc(-c2c(=O)n(OCC)c3ccccc3[n+]2[O-])cc1	-1.0%	66.9%	5.6%	7.6%	-1.8%	?
Cc1ccc(Nc2c(-c3ccc(C)o3)nc3cnccn23)cc1	39.8µM*	?	31.6µM*	?	70.8µM*	14.1µM*
CC1Cc2ccccc2N1C(=O)CSc1ncc(-c2ccc(F)cc2)n1C (configuration not stated)	56.2µM*	?	?	28.2µM*	-22.8%	7.7%
CCc1ccc2c(c1)c(=O)c(S(=O)(=O)c1ccc(F)cc1)cn2CC(=O)Nc1ccc(C)cc1C	-3.3%	17.3%	-17.6%[59 µM]	-4.3%	-8.4%	·
Cc1ccc(SCCN2CCC(C(C)(C)C)CCC2=O)cc1 (configuration not stated)	7.9%	64.0%	104.7%	6.8%	-11.9%	-14.2%
Oc1cccc(/C=N/Nc2cccc3cccnc23)c1	?	?	35.5µM*	?	6.4%	-6.4%
CC(NC(=O)CCNC(=O)c1ccc(C(C)(C)C)cc1)c1ccccc1 (configuration not stated)	0.7%	33.5%	·	·	11.1%	3.9%
COc1ccc(-c2noc(CCC(=O)N3CCN(c4cccc(Cl)c4)CC3)n2)cc1	-24.0%	21.6%	·	·	-2.1%	-2.0%
CC(C)COP(=O)(c1ccc(N(C)C)cc1)C(O)c1ccc(N(C)C)cc1 (configuration not stated)	?	1.1%	39.8µM*	-36.3%	-8.9%	5.2%
COC(=O)c1c(C(=O)OC)c2ccccn2c1C(=O)c1ccccc1	7.5%	58.5%	-10.3%	-0.2%	-15.0%	-5.9%
CC(=O)N/N=C/c1cc(C(C)(C)C)cc(/C=N/NC(C)=O)c1O	-29.9%	34.8%	39.5%[12.7 µM]	-18.9%	9.9%	21.2µM*
O=C(NCc1ccc2[nH]c3c(c2c1)CCCC3)N1CCOCC1	·	·	?	-0.8%	·	·
O=c1c2ccccc2sn1-c1ccccc1	3.98µM*	?	?	7.94µM*	3.98µM*	1.06µM*
COc1ccc(CCN2C(=O)C3C(C2=O)C2C=CC3C23CC3)cc1OC (configuration not stated)	?	-11.3%	10.7%	·	1.8%	23.8µM*
Cc1c(C(=O)O)sc2nc(/C=C/c3cccc(F)c3)[nH]c(=O)c12	-3.0%	42.5%	2.8%	?	10.4%	-5.9%
N#Cc1nc(-c2ccc(Cl)cc2)oc1NCCc1ccccn1	-11.1%	15.5%	?	6.5%	-18.9%	-7.5%
O=c1oc2ccccc2c(Cl)c1CN1CCCCC1	-7.9%	33.2%	50.1µM*	-15.6%	3.6%	11.9µM*
CC1(C)CC(=O)C(C(C2=C(O)CC(C)(C)CC2=O)c2ccc(Cl)c([N+](=O)[O-])c2)C(=O)C1 (configuration not stated)	-10.5%	23.8%	?	-25.6%	-0.1%	-10.5%
C/C=C/C=C/C(=O)N1CC2(CC(c3cccc(NC(=O)CCCCC)c3)=NO2)C[C@H]1C(N)=O (some centres not stated)	-28.5%	-4.0%	?	-5.7%	79.4µM*	-29.2%
Nc1ncnc2c1ncn2C1OC(C(=O)NC2CC2)C(O)C1O (configuration not stated)	-13.1%	27.6%	-5.3%[59 µM]	-2.4%	6.0%	-5.8%
Cc1ccc(C)c(OCCC(=O)N2CCN(S(=O)(=O)c3cc(C)ccc3C)CC2)c1	-12.3%	36.1%	17.9%[59 µM]	-5.7%	-7.8%	-2.0%
C=CCOc1c(Cl)cc(CNCCCN2CCOCC2)cc1OC	?	63.8%	?	-37.0%	?	21.2µM*
COc1ccc(C)cc1NC(=O)CSc1nnc(-c2ccco2)n1Cc1ccco1	?	-18.6%	56.2µM*	-35.6%	-14.1%	-11.5%
COc1cc(/C=N/NC(=O)c2nc3ccccn3c2C)cc(OC)c1O	-11.3%	25.4%	15.8µM*	-23.6%	13.1%	-4.7%
CC(C)c1ccc(N(CC(=O)NCc2ccco2)C(=O)CCC(=O)Nc2ccccn2)cc1	-2.8%	30.9%	25.1µM*	-2.0%	-9.9%	-0.4%
SMILES	JMJD2A Tudor inh	HP1b chromo inh	G9a block	BAZ2B inh	VDR inhibitor	PLK1 PBD block
CC(=O)NC(c1ccccc1)c1cc([N+](=O)[O-])c2cccnc2c1O (configuration not stated)	10µM*	-3.0%	10µM*	3.55µM*	-9.2%	1.4%
O=C(CCl)Nc1cccc(S(=O)(=O)NC2=NCCCCC2)c1	-3.3%	37.1%	·	·	13.1%	-12.0%
CC1C(=O)Nc2ccccc2N1C(=O)C1CC1 (configuration not stated)	0.7%	22.0%	1.5%	-2.6%	1.2%	-7.0%
CNc1ncnc(Sc2nc(N)nc3nc[nH]c23)c1[N+](=O)[O-]	31.6µM*	27.7%	·	·	-4.8%	?
C[C@H](NC(=O)c1ccc(C(C)(C)C)cc1)C(=O)N1CCOCC1	-8.8%	20.0%	·	·	-4.9%	-13.4%
COCCCN1C(=O)N(c2ccc(F)cc2)C(=O)C1CC(=O)Nc1ccc(OC)cc1 (configuration not stated)	-5.4%	33.6%	18.7%	1.8%	-13.1%	-4.3%
COc1ccc(C(NC(=O)/C=C/c2ccco2)c2ccc(OC)c(OC)c2)cc1 (configuration not stated)	-15.6%	-0.9%	17.8µM*	?	-11.8%	0.7%
CCOC(=O)CNC(=O)CSc1nc(-c2cccc(C)c2)ns1	-0.8%	-21.3%	11.2µM*	-0.2%	79.4µM*	10.6µM*
COc1ccc(-c2cnc3c(NC(C)=O)cc(-c4ccsc4)cn23)cc1OC	·	·	·	·	·	23.8µM*
CCc1ccc(S(=O)(=O)c2nnn(-c3ccc(F)cc3)c2N)cc1	1.0%	29.4%	-2.9%[59 µM]	1.8%	-10.1%	·
OC(CN1CCNCC1)Cn1ccc2ccccc21 (configuration not stated)	·	·	4.3%	?	·	·
O=C(Cn1nc(Cl)nc1Cl)Nc1ccccc1	0.0%	16.4%	50.1µM*	1.0%	7.4%	-0.6%
COCCCNC(=O)CSc1ccsc1[N+](=O)[O-]	-12.4%	32.5%	-44.9%	-24.7%	7.9%	?
N/C(=N\OC(=O)c1ccc(Cl)c(Cl)c1)c1cccc(CSc2ccccn2)c1	33.2%	51.1%	204.0%	45.2%	-3.1%	-8.9%
O=C(CS(=O)(=O)Cc1ccccc1)Nc1nnc(C2CCCCC2)s1	-16.5%	15.5%	56.2µM*	-5.8%	10.4%	-3.5%
O=C(CSc1cccc2cccnc12)NCc1ccco1	-18.7%	27.4%	·	4.1%	17.6%	-3.6%
c1ccc(CN(Cc2ccco2)C(c2ccncc2)c2nnnn2C2CCCC2)cc1 (configuration not stated)	?	-3.2%	20µM*	?	28.2µM*	?
CCSc1oc(-c2cccs2)nc1S(=O)(=O)c1ccccc1	39.8µM*	?	?	-2.5%	-18.8%	?
Cc1cc(C)n2ncc(C(=O)NCC(C)C)c2n1	0.7%	·	·	·	·	·
Cc1ccc(OCCOC(=O)c2nc3nccc(C)n3n2)cc1	-21.8%[11.4 µM]	-8.7%	-0.8%	-13.5%	?	26.7µM*
O=C(Cn1nc(N2CCN(c3ccccc3)CC2)ccc1=O)NCc1cccc(Cl)c1	?	25.1%	?	-15.5%	13.8%	·
O=C(Nc1cc(S(=O)(=O)N2CCOCC2)ccc1N1CCOCC1)c1cccs1	89.1µM*	-20.8%	13.6%[2.33 µM]	0.0%	-10.9%	-6.3%
